A selection: hits, their analogues and other compounds. The true share with any hit is near 5.7%.
BAZ2B block = inhibitors of human BAZ2B bromodomain; Q9UIF8; AID 504333; AlphaScreen BAZ2B-H3K14Ac peptide displacement; 360,000 compounds, 4.4% hits; Potency, µM (titrated, usually from 114 µM), without a hit: at the highest dose activity change, negative = inhibition, hits mostly inhibitors; further: potency means the concentration at half of the fitted maximal effect; on the % scale 0 is the no-effect control and ±100 the full control effect; nearly all actives have a fitted effect of over 60% in size
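Complex of BAZ2B and biotin-H3K14Ac (50 nM apiece) forms over 30 min at RT, then faces library compounds up to 110 uM for another 30 min; AlphaScreen beads added, 20 min dark incubation, luminescence read.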
L3MBTL1 block = L3MBTL1 (human) inhibition | AlphaScreen L3MBTL1–H3K9me1 peptide binding | Potency, µM (series often up to 57.1 µM), for inactives: at the highest dose activity, negative = inhibition, hits mostly inhibitors | 230,000 compounds, 0.66% hits; further: potency means the concentration at half of the fitted maximal effect; on the % scale 0 is the no-effect control and ±100 the full control effect; nearly all actives have a fitted effect of over 60% in size
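L3MBTL1 50 nM + b-AHA-H3(1-15)K9me1 75 nM, 30 min RT; compound added, 30 min RT; streptavidin donor/Ni-chelate acceptor beads 10 ug/mL each final, 30 min RT dark; AlphaScreen read.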
HP1b chromo inh = inhibitors of HP1-beta chromodomain binding to methylated histone tails. 390,000 compounds, 0.56% hits. AID 540317. P83916. AlphaScreen HP1-beta / biotin-H3K9me3 peptide binding. Potency, µM (top dose mostly 114 µM), without a hit: top-dose activity change, negative = inhibition, most hits filed as inhibitors; further: potency means the concentration at half of the fitted maximal effect; nearly all actives have a fitted effect of over 70% in size
Target sequence (P83916 whole entry, looked up): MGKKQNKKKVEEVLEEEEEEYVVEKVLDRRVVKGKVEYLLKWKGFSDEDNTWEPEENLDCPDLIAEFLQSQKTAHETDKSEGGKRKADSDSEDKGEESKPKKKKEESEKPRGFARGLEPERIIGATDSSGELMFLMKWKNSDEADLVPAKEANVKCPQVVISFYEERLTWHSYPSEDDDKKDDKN
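Compound inhibition of the preformed complex between 50 nM HP1-beta and 50 nM biotinylated H3K9me3 peptide was read by AlphaScreen. Buffer was PBS pH 7.4 with 0.01% Tween-20. Incubations ran 30 min at room temperature, with 10 ug/mL donor/acceptor beads.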
PI5P4K alpha inh = inhibitors of human PI5P4K alpha. AID 652105. max response, %. PI5P4Kalpha enzyme, ADP-Glo luminescence, 60 min; stronger effect = lower value. 330,000 compounds, 1.2% hits; active means max response of -50% or lower; inconclusive means between -30% and -50%; inactive means -30% or higher; further: value at the top dose of about 77 µM; on the % scale 0 is the no-effect control and ±100 the full control effect
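Human PI5P4Kalpha with substrate in 0.038 M HEPES pH 7.4, 0.28 mM EGTA, 0.1% CHAPS, 5% DMSO; reaction started with 5 microM ATP (final), 60 min at room temperature. ADP formed read by ADP-Glo luminescence.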
KDM4E inh = blocks human JMJD2E demethylase activity; JMJD2E catalytic domain, FDH-coupled NADH fluorescence (FDH is formaldehyde dehydrogenase); Potency, µM (top dose mostly 57.1 µM), inactives show at the highest dose activity change, negative = inhibition, actives largely listed as inhibitors; 230,000 compounds, 1.6% hits; AID 2147; active means well fitted inhibition curve with a large enough effect, not every such curve was filed as active; inconclusive means small, poorly fitted or top-dose-only effect, or another doubt; inactive means no such curve, though single readings can be large or run the other way;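 further: potency means the concentration at half of the fitted maximal effect; 0% = wells with enzyme and -100% = buffer wells without enzyme; nearly all actives have a fitted effect of over 50% in size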
Target sequence (B2RXH2 1-337 limits assumed): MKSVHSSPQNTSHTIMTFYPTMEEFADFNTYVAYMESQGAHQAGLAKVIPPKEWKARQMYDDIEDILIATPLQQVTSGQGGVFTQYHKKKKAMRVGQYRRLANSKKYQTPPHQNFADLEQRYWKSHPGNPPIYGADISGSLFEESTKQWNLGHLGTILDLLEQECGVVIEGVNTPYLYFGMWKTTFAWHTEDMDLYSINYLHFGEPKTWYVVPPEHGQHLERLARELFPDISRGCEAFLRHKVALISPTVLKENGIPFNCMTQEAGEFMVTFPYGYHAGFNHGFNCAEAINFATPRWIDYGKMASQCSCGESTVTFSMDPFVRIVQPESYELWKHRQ
JMJD2A Tudor = JMJD2A Tudor domain (human) inhibition; O75164; AlphaScreen JMJD2A-Tudor / H3K4me3 peptide binding; Potency, µM (top dose mostly 114 µM), for the others: top-dose activity change, negative = inhibition, most hits filed as inhibitors; 390,000 compounds, 4.4% hits; AID 504339; further: potency means the concentration at half of the fitted maximal effect; on the % scale 0 is the no-effect control and ±100 the full control effect; nearly all actives have a fitted effect of over 50% in size
Starred values were filed as active, the others as inactive; ? = inconclusive; . = no result shown; [ ] = dose if it differs, or a comment. Unless noted, the call rests on the fitted dose curve; in most records, active means well fitted inhibition curve with a large enough effect; inconclusive means small, poorly fitted or top-dose-only effect; inactive means no such curve, though single readings can be large or run the other way.

SMILES	BAZ2B block	L3MBTL1 block	HP1b chromo inh	PI5P4K alpha inh	KDM4E inh	JMJD2A Tudor
CCCC1O[C@@H]2C[C@H]3[C@@H]4CCC5=CC(=O)C=C[C@]5(C)[C@H]4[C@@H](O)C[C@]3(C)[C@]2(C(=O)CO)O1 (some centres not stated)	-2%	-9%	26%	0	-25%	-22%
COc1ccc(-c2n[nH]c(=S)n2-c2ccccc2C)cc1	3%	-1%	-18%	-10	.	?
CCN(c1ccccc1)C1SC(=O)N(c2ccccc2)C1=O (configuration not stated)	.	.	33%	.	.	-6%
Cn1c(=O)n(C)c2cc(N3CCCCC3)c(NC(=O)c3ccccc3)cc21	50µM*	.	14%	-3	.	-12%
CCCCn1c(N)c(N(CCOC)C(=O)c2cc(-c3ccccc3Cl)nc3ccccc23)c(=O)[nH]c1=O	30%	2%	12%	8	.	-8%
ON=Cc1cccn1-c1ccccc1	50µM*	-5%	-10%	.	4%	-33%
Cn1cccc1/C=N/NC(=O)Cc1cccc2ccccc12	14µM*	.	-12%	1	-1%	?
CCCCC[C@H](O)/C=C/C=C/C/C=C\CCCC(=O)O	.	.	.	.	-1%	.
Cc1ccc(Cl)cc1NC(=O)C1CCCN(S(=O)(=O)c2c(C)noc2/C=C/N(C)C)C1 (configuration not stated)	?	.	25%	.	.	-28%
Cc1c(Cl)cccc1NS(=O)(=O)c1ccc2c(c1)C1C=CCC1C(c1ccc(C(=O)O)cc1)N2 (configuration not stated)	45µM*	7.9µM*	50µM*	-102*	-27%	56µM*
Cc1ccc(Nc2cc(C)c3c(O)cccc3n2)cc1C	45µM*	.	-21%	-7	?	?
Nc1cnccc1C(=O)O	?	?	23%	?	0.63µM*	?
COc1cc(NC(=O)c2noc3c2CCC3)c(OC)cc1Cl	50µM*	.	?	.	-3%	45µM*
COc1ccc(C2C=C3CNS(=O)(=O)C3CC2OC(=O)c2cccs2)cc1 (configuration not stated)	.	.	22%	.	.	-30%
O=C(CCl)Nc1ccccc1C(=O)Nc1ccc2c(c1)OCO2	-4%	-8%	17%	-6	-8%	3%
C#CCOCCOCCOCCNc1nc(N2CCN(C(=O)[C@H](C)n3cc(CCC(=O)O)nn3)CC2)nc(N2CCN(C(=O)[C@H](Cc3ccc(O)cc3)n3cc(CCO)nn3)CC2)n1	.	.	26%	-11	.	-34%
c1ccc(CN2CCN(CCOCCOc3ccc4c(c3)CCC4)CC2)cc1	?	-6%	?	2	-10%	0.79µM*
C=CCOC(=O)N[C@H](/C(C(=O)OC)=C(\C)NCc1ccccc1)c1cccc(F)c1	.	.	.	.	-4%	.
CCn1c(O)c(N=NC2=NC(=O)CS2)c2ccccc21	50µM*	-8%	-6%	-14	-4%	?
CCOc1ncccc1C(=O)OCC(=O)NCc1ccccc1	.	3%	-2%	4	.	-9%
CC(C)C[C@@H](CN1CCCC1CN1C(=S)NC[C@@H]1Cc1ccc(O)cc1)N1C[C@H](Cc2ccc(O)cc2)N(CC2CCCCC2)C1=S (some centres not stated)	.	.	-13%	?	.	40µM*
CC(C)Oc1ccc(CNC(=O)c2ccc3c(c2)nc2n3CCOC2)cc1	4%	.	27%[57 µM]	.	.	6%
Cc1nn(CCCC(=O)Nc2ccccc2C(F)(F)F)c(=O)c2c1sc1ccccc12	0%	.	63%	.	.	0%
Nc1nc(-c2ccc(Cl)cc2)c(N=Nc2ccc(S(=O)(=O)N3CCOCC3)cc2)s1	7.1µM*	-6%	?	6	-9%	?
O=C(Nc1ccc(C(=O)N2CCCCC2)cc1)C1CC1	.	.	44%	5	.	-4%
SMILES	BAZ2B block	L3MBTL1 block	HP1b chromo inh	PI5P4K alpha inh	KDM4E inh	JMJD2A Tudor
CCOc1ccc(CNC(=O)CCC(=O)N2CC3CCCN3c3ccccc32)cc1 (configuration not stated)	50µM*	.	?	.	.	?
COc1ccc(NC(=S)N2CCN(Cc3cccc(F)c3)CC2)c(OC)c1	?	-7%	8%	8	-14%	-8%[57.1 µM]
COc1cccc(-n2cc(C(=O)Oc3ccc(F)cc3)c3ccccc3c2=O)c1	3%	.	17%[57 µM]	.	.	-10%
CC(C)(C)c1ccc(Cn2nnc3c(=O)[nH]c(C4CCN(C(=O)c5ccco5)CC4)nc32)cc1	?	.	-28%	-10	.	79µM*
CN1C(=O)/C(=C\c2cc(N=Nc3ccccc3)ccc2O)SC1=S	3.5µM*	-20%	-65%	-29	-5%	40µM*
Cc1ccc(/C(C#N)=C\c2ccc(N3CCOCC3)o2)cc1	79µM*	-9%	?	.	16µM*	56µM*
Cc1ccc(OC(C)C(=O)N(C)Cc2ccccc2)c([N+](=O)[O-])n1 (configuration not stated)	-17%	.	51%	1	.	4%
CC(C)(C)N=C1C([N+](=O)[O-])=CC=C2C1=NC1(CCCCC1)N2O	5.6µM*	?	25µM*	-1	-6%	6.3µM*
O=C(Cn1c(=O)n(Cc2ccc3c(c2)OCO3)c(=O)c2ccccc21)Nc1cccc(Cl)c1	-1%	.	46%	.	.	-5%
COc1cc(C2C(C(=O)c3ccco3)=C(O)C(=O)N2Cc2cccnc2)cc(OC)c1OC (configuration not stated)	-35%	-2%	6%	.	-1%	89µM*
O=C(Nc1cccnc1)c1cc2c(ccc3ccccc32)o1	79µM*	.	11%	-4	?	56µM*
CCOc1ccccc1CNC(=O)c1cnn(-c2ccc(C)cc2)c1-n1cccc1	-13%	.	31%	.	.	-14%
CC(C)CCn1c(SCC(=O)N2CC(=O)Nc3ccccc32)nc2scc(-c3cccs3)c2c1=O	-11%	.	21%	-67*	-4%	-19%
CC(c1n[nH]c(=S)n1-c1ccc(F)cc1)N1CCCCC1 (configuration not stated)	-3%	?	3%	6	-9%	?
Cc1csc(SCC(=O)Nc2cc(S(=O)(=O)N3CCOCC3)ccc2N2CCOCC2)n1	3%	.	48%	0	7%	-7%
Cc1c(Cl)c(C(=O)NNC(=S)Nc2ccccc2)nn1C	8%	.	29%	0	10µM*	-12%
COc1ccc(Br)c(C(=O)N2CCN(S(=O)(=O)c3cccs3)CC2)c1	89µM*	.	46%	5	-2%	-2%

From PubChem
